PubChem BioAssay (NCATS)
Records with an inconclusive call do not appear. The source made the active and inactive calls. Calls follow the shape of the dose curve; as a rule, active = well fitted inhibition curve with a large enough effect; inconclusive = small, poorly fitted or top-dose-only effect; inactive = flat fitted curve, though single readings scatter. *1 amine or outer side, *2 acyl side, *3 side chain or, on linkers, in order; H or OH if unused. Where a SMILES comes first, the peptide text is derived from it. Bridges are numbered along the chain shown (N, C = ends). [ ]: non-standard residue; d: D form. The star is where a group is joined. X5 = NC1=N[C@@H]([C@H](N[*:1])C(=O)[*:2])C[C@H](O)N1; ΔAla(Z-3-ureido) = NC(=O)N/C=C(\N)C(=O)O; β3hOrn = NCCC[C@H](N)CC(=O)*; X2 = CC[C@H](C)CCCCC(=O)*; Dab = NCC[C@H](N)C(=O)O; Dap = NC[C@H](N)C(=O)O

System: KB-3-1
Experiment: Cytotoxic Profiling of Annotated Libraries Using Quantitative High-Throughput Screening (AID 1296008); also: nearly all actives have a fitted effect of over 60% in size
Details: Five cell lines viability, CellTiter-Glo ATP luminescence, 48-72 h; max response: active compounds read low
Procedure, shortened: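 Compounds were pin-transferred onto cells and incubated 48 or 72 hr at 37 degree Celsius, 95% humidity. CellTiter-Glo was added, plates sat 10 min at room temperature, then ATP-coupled luminescence was imaged as the viability read-out.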
% is scaled to controls: 0 for no effect and ±100 for the full control effect.

| Compound | max response |
| --- | --- |
| C[C@H](N)C(=O)N[C@@H](C)P(=O)(O)O | -6.78% (inactive) |
| O=P(O)(O)O | 2.99% (inactive) |
| C=CCOc1ccc(CC(=O)O)cc1Cl | 11.1% (inactive) |
| CCCC(=O)Nc1c(I)cc(I)c(CC(CC)C(=O)O)c1I (stereo not given) | -4.08% (inactive) |
| COC(=O)[C@H]1[C@H]2C[C@@H]3c4[nH]c5cc(OC)ccc5c4CCN3C[C@H]2C[C@H](OC)[C@@H]1OC | 14.2% (inactive) |
| CCCCCCCCCCCCCCCC(=O)OC[C@@H](O)[C@H]1OC[C@H](O)[C@H]1O | -3.59% (inactive) |
| NCCC[C@H](N)CC(=O)N[C@H]1CNC(=O)[C@H]([C@H]2C[C@H](O)NC(N)=N2)NC(=O)/C(=C/NC(N)=O)NC(=O)[C@H](CO)NC(=O)[C@H](CO)NC1=O (β3hOrn-[Dap]SS[ΔAla(Z-3-ureido)][X5]; lactam 1-C) | -0.188% (inactive) |
| C=C(C)C1CC=C(C)CC1 (stereo not given) | 7.51% (inactive) |
| C=Cc1c(C)c2cc3nc(cc4[nH]c(cc5nc(cc1[nH]2)C(C)=C5CCC(=O)OC)c(CCC(=O)O)c4C)[C@@]1(C)C3=CC=C(C(=O)OC)[C@H]1C(=O)OC | -15.7% (inactive) |
| COc1ccc2c(=O)c(C)c(-c3ccccc3)oc2c1CN(C)C | 2.73% (inactive) |
| OC1OC[C@@H](O)[C@H](O)[C@@H]1O (stereo not given in full) | 12.5% (inactive) |
| NC[C@@H]1O[C@H](O[C@H]2[C@@H](O)[C@H](O[C@@H]3[C@@H](O)[C@H](N)C[C@H](N)[C@H]3O[C@H]3O[C@H](CO)[C@@H](O)[C@H](O)[C@H]3N)O[C@@H]2CO)[C@H](N)[C@@H](O)[C@@H]1O | 5.13% (inactive) |
| OC[C@H]1OC([S-])[C@H](O)[C@@H](O)[C@@H]1O.[Au+] (stereo not given in full) | 5.78% (inactive) |
| COc1ccc2cc([C@H](C)CO)ccc2c1 | 0.171% (inactive) |
| CN[C@@H]1[C@@H](O)[C@@H](O[C@@H]2[C@@H](O)[C@H](O[C@H]3O[C@H](CN)[C@@H](O)[C@H](O)[C@H]3O)[C@@H](N)C[C@H]2NC(=O)C(O)CN)OC[C@]1(C)O (stereo not given in full) | 36% (inactive) |
| CC12CCC(C1)C(C)(C)C2=O (stereo not given) | 3.69% (inactive) |
| CC[C@H](C)[C@@H]1NC(=O)[C@H](Cc2ccc(O)cc2)NC(=O)[C@@H](N)CSSC[C@@H](C(=O)N2CCC[C@H]2C(=O)N[C@@H](CC(C)C)C(=O)NCC(N)=O)NC(=O)[C@H](CC(N)=O)NC(=O)[C@H](CCC(N)=O)NC1=O | 3.76% (inactive) |
| O=C1c2ccccc2C(=O)C1c1ccc(F)cc1 | -8.05% (inactive) |
| Cc1cc2nc3c(=O)[nH]c(=O)nc-3n(C[C@H](O)[C@H](O)[C@H](O)COP(=O)(O)OP(=O)(O)OC[C@H]3O[C@@H](n4cnc5c(N)ncnc54)[C@H](O)[C@@H]3O)c2cc1C | -11% (inactive) |
| Nc1nc(NC2CC2)c2ncn([C@@H]3C=C[C@@H](CO)C3)c2n1 | 3.44% (inactive) |

| Compound | max response |
| --- | --- |
| CCC(Cc1c(I)cc(I)c(O)c1I)C(=O)O (stereo not given) | -4.91% (inactive) |
| CC(C)c1nc(N(C)S(C)(=O)=O)nc(-c2ccc(F)cc2)c1/C=C/C(O)CC(O)CC(=O)O (stereo not given) | 0.926% (inactive) |
| O=C(O)CCC/C=C\C[C@@H]1[C@@H](/C=C/[C@@H](O)COc2cccc(C(F)(F)F)c2)[C@H](O)C[C@@H]1O | -14.2% (inactive) |
| COc1ccc(-c2noc(CC(=O)O)c2-c2ccc(OC)cc2)cc1 | 2.01% (inactive) |
| CC1C(=O)CC2C3(C)CCC2(C(C)C(=O)O)C(=O)C13 (stereo not given) | 5.4% (inactive) |
| OB(O)O | -9% (inactive) |
| CCC(O)c1ccccc1 (stereo not given) | 7.91% (inactive) |
| Cc1cc(=O)c(C(=O)N[C@@H](C(=O)N[C@@H]2C(=O)N3C(C(=O)O)=C(CSc4nnnn4C)CS[C@H]23)c2ccc(O)cc2)c[nH]1 | 0.794% (inactive) |
| O=[n+]1ccn([O-])c2ccccc21 | -0.645% (inactive) |
| CN(C)CCC=C1c2ccccc2C(C)(C)c2ccccc21 | -19.1% (inactive) |
| O.O.O.O.O.O.O.O=S(=O)([O-])[O-].[Co+2] | -0.614% (inactive) |
| CCCc1ccc(C(=O)O)cc1 | 8.62% (inactive) |
| CC[C@H]1OC(=O)[C@H](C)[C@@H](O[C@H]2C[C@@](C)(OC)[C@@H](O)[C@H](C)O2)C(C)[C@@H](O[C@@H]2O[C@H](C)C[C@H](N(C)C)[C@@H]2O)[C@](C)(OC)C[C@@H](C)C(=O)[C@H](C)[C@@H](O)[C@]1(C)O (stereo not given in full) | -4.62% (inactive) |
| CC(C)C[C@H](NC(=O)[C@@H](Cc1c[nH]c2ccccc12)NC(=O)[C@H](Cc1ccc(O)cc1)NC(=O)[C@H](CO)NC(=O)[C@H](Cc1c[nH]c2ccccc12)NC(=O)[C@H](Cc1cnc[nH]1)NC(=O)[C@@H]1CCC(=O)N1)C(=O)N[C@@H](CCCN=C(N)N)C(=O)N1CCC[C@@H]1C(=O)NCC(N)=O | 0.539% (inactive) |
| CC[C@H]1OC(=O)[C@H](C)[C@@H](O[C@H]2C[C@@](C)(OC)[C@@H](O)[C@H](C)O2)[C@H](C)[C@@H](O[C@@H]2O[C@H](C)C[C@H](N(C)C)[C@H]2O)[C@](C)(O)C[C@@H](C)CN(C)[C@H](C)[C@@H](O)[C@]1(C)O | -8.69% (inactive) |
| CC(C)(C)CC(C)(C)c1cc(Cc2cc(C(C)(C)CC(C)(C)C)cc(-n3nc4ccccc4n3)c2O)c(O)c(-n2nc3ccccc3n2)c1 | -2.05% (inactive) |
| O=C(Cc1cccs1)N[C@@H]1C(=O)N2C(C(=O)[O-])=C(C[n+]3ccccc3)CS[C@H]12 | 6.88% (inactive) |
| O=C1CC[C@@H](C(=O)N[C@H]2C[C@@H]2c2ccccc2)N1 | -13% (inactive) |
| CC12CCC(C[N+](C)(CCC[N+](C)(C)C)C1)C2(C)C (stereo not given) | -0.0096% (inactive) |
| CC[C@H](C)CCCCC(=O)N[C@@H](CCN)C(=O)N[C@H](C(=O)N[C@@H](CCN)C(=O)N[C@H]1CCNC(=O)[C@@H]([C@H](C)O)NC(=O)[C@H](CCN)NC(=O)[C@H](CCN)NC(=O)[C@H](CC(C)C)NC(=O)[C@@H](CC(C)C)NC(=O)[C@H](CCN)NC1=O)[C@@H](C)O (X2-[Dab]T[Dab][Dab][Dab][dL]L[Dab][Dab][dT]; lactam 4-C) | -9.96% (inactive) |
